Screening results from PubChem BioAssay.
The list is not random: actives were taken first. Their share in the collection is about 5.3%.
Six1-Eya2 blk – inhibitors of human Six1/Eya2 interaction; 360,000 compounds, 0.56% hits; activity change, % (test concentration not listed); AlphaScreen GST-Six1/His-Eya2 binding, biochemical; hits give low values; Q15475+O00167; in the data active = activity change below about -65%; inconclusive = mostly about -30% to -63%; also: % is scaled to controls: 0 for no effect and ±100 for the full control effect
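Homogeneous AlphaScreen proximity assay pairing GST-Six1 with His-tagged Eya2 (added as 5X mix: 250 nM and 500 nM) in 50 mM Tris pH 8.0, 300 mM NaCl, 1 mM TCEP. Glutathione donor and nickel acceptor beads; 1 h, 37 °C, dark.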
JMJD2A Tudor inh – blocks the human JMJD2A Tudor domain. 390,000 compounds, 4.4% hits. AID 504339. O75164. AlphaScreen JMJD2A-Tudor / H3K4me3 peptide binding. Potency, µM (titrated, usually from 114 µM), for the others: top-dose activity change, negative = inhibition, usual class: inhibitors; also: potency is read from the fitted curve at half-maximal effect; % is scaled to controls: 0 for no effect and ±100 for the full control effect; nearly all actives have a fitted effect of over 50% in size
CtBP-E1A blk – inhibitors of CtBP/E1A interaction; AID 651724; 340,000 compounds, 0.49% hits; AlphaScreen GST-E1A/His-CtBP binding, 1536-well; hits give low values; activity change, % (concentration not given with the values); in the data active = activity change below about -65%; inconclusive = mostly about -30% to -63%; also: % is scaled to controls: 0 for no effect and ±100 for the full control effect
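Homogeneous bead-based format: GST-tagged E1A captured on glutathione donor beads, His-tagged CtBP on nickel acceptor beads; compounds precede bead addition by 2 h at 37 °C.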
HP1b chromo inh – inhibitors of HP1-beta chromodomain binding to methylated histone tails; P83916; AlphaScreen HP1-beta / biotin-H3K9me3 peptide binding; Potency, µM (top dose mostly 114 µM), inactives show top-dose activity change, negative = inhibition, hits mostly inhibitors; 390,000 compounds, 0.56% hits; also: potency is read from the fitted curve at half-maximal effect; nearly all actives have a fitted effect of over 70% in size
Target sequence (P83916 whole entry, looked up): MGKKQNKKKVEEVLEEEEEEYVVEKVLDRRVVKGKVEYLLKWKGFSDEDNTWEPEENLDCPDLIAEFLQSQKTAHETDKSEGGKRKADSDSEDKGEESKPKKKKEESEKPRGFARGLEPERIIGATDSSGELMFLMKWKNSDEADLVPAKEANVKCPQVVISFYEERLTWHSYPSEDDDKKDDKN
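Compound inhibition of the preformed complex between 50 nM HP1-beta and 50 nM biotinylated H3K9me3 peptide was read by AlphaScreen. Buffer was PBS pH 7.4 with 0.01% Tween-20. Incubations ran 30 min at room temperature, with 10 ug/mL donor/acceptor beads.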
TDP1 block – blocks human tyrosyl-DNA phosphodiesterase 1; 350,000 compounds, 0.28% hits; AID 485290; Q9NUW8; recombinant TDP1, AlphaScreen DNA substrate cleavage; Potency, µM (doses to about 130 µM), for inactives: at the top dose activity change, negative = inhibition, actives largely listed as inhibitors; also: potency is read from the fitted curve at half-maximal effect; % is scaled to controls: 0 for no effect and ±100 for the full control effect; nearly all actives have a fitted effect of over 40% in size
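Recombinant human Tdp1 (E. coli-expressed, 1 nM final) preincubated with compounds 15 min at room temperature, then 5'-biotin/3'-phosphotyrosine-FITC DNA substrate (15 nM final) added for 5 min. AlphaScreen beads (10 ug/ml final) added 10 min; cleavage lowers signal.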
BAZ2B inh – BAZ2B (human) inhibition; Q9UIF8; AlphaScreen BAZ2B-H3K14Ac peptide displacement; Potency, µM (top dose mostly 114 µM), for inactives: at the top dose activity change, negative = inhibition, hits mostly inhibitors; 360,000 compounds, 4.4% hits; also: potency is read from the fitted curve at half-maximal effect; % is scaled to controls: 0 for no effect and ±100 for the full control effect; nearly all actives have a fitted effect of over 60% in size
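Inhibition is scored as reduced AlphaScreen emission. The BAZ2B/b-H3(5-23)K14Ac complex (50 nM each) in PBS pH 7.4, 0.01% Tween-20 meets compound (up to 110 uM) for 30 min at RT before bead addition.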
The depositor's hits bear a star; i = inactive; ? = inconclusive; . = no result shown; [ ] = another dose, or the depositor's remark. Unless noted, calls follow the shape of the dose curve; as a rule, active = well fitted inhibition curve with a large enough effect; inconclusive = small, poorly fitted or top-dose-only effect; inactive = no such curve, though single readings can be large or run the other way.

SMILES	Six1-Eya2 blk	JMJD2A Tudor inh	CtBP-E1A blk	HP1b chromo inh	TDP1 block	BAZ2B inh
COc1ccccc1NS(=O)(=O)c1cc(N)ccc1N1CCCC1	-18	?	-2	14µM*	7%	.
CCOC(=O)CNC(=O)c1cc(C)oc1C	.	.	.	.	-4%	-3%
COc1cccc(N2CCN(C(=O)C3CCC(CNS(=O)(=O)c4ccc(Br)s4)CC3)CC2)c1 (stereo not drawn)	.	-13%	.	13%	-2%[12.3 µM]	1%
CCCn1c(SCC(=O)Nc2ccc3c(c2)OCO3)nc2c1c(=O)n(C)c(=O)n2C	1	-11%	-8	12%	3%	7%
CC(C(=O)Nc1ccc2[nH]c(=O)[nH]c2c1)N1CCN(Cc2ccc3c(c2)OCO3)CC1 (stereo not drawn)	-24	-7%	.	38%	1%	8%
COc1ccc(CN2CCCC(C(=O)N(C)Cc3ccccc3)C2)cc1OC (stereo not drawn)	10	0.89µM*	-7	?	-14%	?
COc1ccc(CCNCCC(c2ccccc2)c2ccccc2)cc1OC	-18	.	-11	.	.	.
CCN(CC)CCN1C(=O)C(O)=C(C(=O)c2cccs2)C1c1ccccn1 (stereo not drawn)	0	?	-3	21%	-9%	50µM*
C[n+]1ccccc1/C=C/c1c(F)cccc1F	4	?	1	15%	.	8.9µM*
O=C(CSc1nnc(-c2cccs2)o1)NCC1CN(Cc2ccccc2)CCO1 (stereo not drawn)	-2	-27%	1	10%	-2%	56µM*
COc1ccc(CCNC(=O)c2cc(Nc3ccccc3)nc3ccccc23)cc1OC	.	-18%	.	49%	-3%	6%
O=C1CCCC2=C1C1(CCCC1)N=C(Nc1nc3cc4ccccc4cc3o1)N2	.	89µM*	.	.	2%	.
O=C(CNC(=O)c1cccnc1)N/N=C/c1ccc(O)cc1O	-72*	?	-86*	20%[57 µM]	.	?
COCCCNC(=O)c1cc(-c2cccnc2)nc2ccc(S(=O)(=O)N3CCC(C)CC3)cc12	.	-14%	.	59%	-5%	6%
COc1ccc(NC(=S)NNC(=O)COc2ccc(Cl)cc2Cl)cc1	-4	?	-5	-26%	0%	-30%
CC1=C(C#N)C(=O)NC(=O)/C1=C/c1ccc(-c2ccc(S(N)(=O)=O)cc2)o1	-21	71µM*	1	?	-9%	45µM*
CC(=Nc1ccccc1N)c1c(C)cc(=O)n(O)c1O	.	.	.	.	15%	.
Oc1c(N=Nc2ccc(F)cc2)ccc2ccccc12	?	2.5µM*	-76*	3.2µM*	.	1.4µM*
O=C1c2ccccc2-c2onc3ccc(NCCCn4ccnc4)c1c23	-78*	50µM*	14	?	10%	14µM*
COCCn1c(C)cc(O)c(C(c2ccccc2F)N2CCN(c3ccccc3)CC2)c1=O (stereo not drawn)	.	-3%	.	36%[57 µM]	-5%	-2%
CC(C)(C)c1ccc(-c2nc(SCCCOc3ccccc3)n3[nH]c(=O)cc3n2)cc1	.	50µM*	.	-21%	0%	50µM*
Cc1cccc(N2CSC3=C(C#N)C(c4ccc(C)o4)CC(=O)N3C2)c1 (stereo not drawn)	.	.	.	.	?	45µM*
Cc1cc(C)c2c(ccc3ccccc32)n1	5	-3%	1	36%	.	.
O=C(N/N=C/c1cc([N+](=O)[O-])ccc1Cl)c1cc(-c2ccccc2)nc2ccccc12	3	0%	6	50%	.	-1%
CCC(O)c1cc2c(cc1NC(=O)c1ccccc1F)OCCO2 (stereo not drawn)	.	-13%	.	66%	2%	2%
SMILES	Six1-Eya2 blk	JMJD2A Tudor inh	CtBP-E1A blk	HP1b chromo inh	TDP1 block	BAZ2B inh
Cc1ccccc1CNC1CCCCC1	1	-13%[57.1 µM]	18	41%	-5%	8%
O=C(O)Cc1cccc(=O)c(O)c1C(=O)O	-73*	1.1µM*	?	40µM*	.	.
O=C(Nc1ccc(C(=O)OCc2cc(=O)n3c4c(sc3n2)CCCC4)cc1)c1ccc(Cl)cc1	.	10%	.	28%	-4%	-4%
Oc1ccc(-c2nc3ncccn3c2Nc2ccc3c(c2)OCO3)cc1	-12	?	-10	-24%	5%	50µM*
Nc1ccc(NC(=O)c2ccc(C(=O)Nc3ccc(N)cc3)cc2)cc1	i	56µM*	206	200%	79µM*	71µM*
O=C(NCc1cccnc1)c1ccc(-c2cccc(Cl)c2Cl)o1	0	-18%	-9	3%	4%	71µM*
CCc1ccc(-c2nc(CN3CCCC(C(=O)N4CCN(c5cc(Cl)ccc5C)CC4)C3)c(C)o2)cc1 (stereo not drawn)	.	?	.	-20%	8%	10µM*
CN(C)c1ccc(C=c2c3ccccc3n3c2c2ccccc2[n+]3C)cc1	-9	16µM*	12	13µM*	.	.
NC(=O)c1sc2nc3c(c(-c4ccco4)c2c1N)CCCC3	-23	-24%	.	27%	.	-19%
Cc1ccc(NS(=O)(=O)c2ccc3[nH]c4c(c3c2)CCCC4)cc1N(C)C	.	35µM*	.	?	11%	32µM*
CN1C(=O)/C(=C/c2ccccc2OCc2ccc(C(=O)O)cc2)NC1=S	-2	?	-11	22%	3%	?
CCN(CC)C(=O)C1CCCN(Cc2ccc3ccccc3c2)C1 (stereo not drawn)	5	22µM*	3	3%	.	?
Cc1ccc(NC(=O)Cc2ccc(-n3cccc3)cc2)c(C)c1	2	-36%[57.1 µM]	-4	9%	-3%	50µM*
C/C(=N\NC(=O)c1cccc(S(=O)(=O)N2CCCC2)c1)c1cccs1	2	56µM*	12	-10%	-7%	-17%
COc1ccccc1N(CC(=O)N/N=C/c1c(O)ccc2ccccc12)S(C)(=O)=O	-71*	-14%[57.1 µM]	?	34%	10%	2%
Cc1cccc(N2CCN(C(=O)c3oc(=O)c4ccccc4c3-c3ccccc3)CC2C)c1 (stereo not drawn)	.	-28%	.	7%	0%	.
CCS(=O)(=O)N1CCN(S(=O)(=O)c2ccc(Cl)s2)CC1	0	-1%	2	38%	-18%	50µM*
Cc1ccc(N2C(=O)[C@@H]3CSC(c4ccc(Cl)cc4)N3C2=O)cc1 (stereo partly drawn)	.	4%	.	42%	4%	4%
COc1cc(NS(=O)(=O)c2ccc(NC(=O)c3ccccc3C(=O)O)cc2)nc(OC)n1	.	-11%	.	17%	.	-23%
CCCN1C(C(=O)c2ccccc2)=C(OC(=O)COc2ccc(C)cc2)c2ccccc2S1(=O)=O	.	?	.	-7%	6%	?
O=C(N/N=C/c1ccccn1)c1ccc([N+](=O)[O-])cc1	-12	-17%	-22	29%	3%	-38%
O=C(Nc1nc2n(n1)C(c1ccc(F)cc1)C=C(c1ccccc1)N2)c1cccc([N+](=O)[O-])c1 (stereo not drawn)	.	1%	.	48%	11%	-11%
